Source: PubChem BioAssay (NCI)
This is part of a sample that, as a whole, favours compounds with a hit. Of some 79,000 tested, about 15% had one in any assay. Unmarked numbers belong to inactive results. Activity calls are given as the source filed them. Rule as the data show it: active = growth inhibition above about 70%; inactive = the rest.

Assay: NCI Yeast Anticancer Drug Screen. Data for the mgt1 strain (AID 153)
Details: S. cerevisiae mgt1 mutant growth inhibition, hits give high values
Experimental: Growth inhibition of yeast strains with defined genetic alterations is measured as a screen for potential anti-cancer activity. Selected strains with alterations in DNA damage repair or cell cycle control were exposed to compounds and growth inhibition was measured relative to vehicle treated controls. The strain used in this assay is mgt1

| SMILES | growth inhibition (at 1.2 µM) | growth inhibition (at 3.7 µM) | growth inhibition (at 11.0 µM) | growth inhibition (at 33.0 µM) | growth inhibition (at 100.0 µM) |
| --- | --- | --- | --- | --- | --- |
| O=CC1(F)CC1(c1ccccc1)c1ccccc1 (stereo not given) | -2% | -7% | -2% | 0% | 87% (active) |
| NC(=S)N1N=C2c3ccccc3CC[C@H]2[C@@H]1c1ccc(Cl)cc1 | 7% | -10% | 0% | 29% | 85% (active) |
| Nc1ccc2c(c1)C(=O)c1c(F)cccc1-2 | -1% | -2% | 1% | 13% | 74% (active) |
| COc1cc([C@@H]2c3cc4c(cc3[C@@H](NC(=O)NO)[C@H]3COC(=O)[C@H]23)OCO4)cc(OC)c1O | -5% | -3% | -2% | 14% | 4% |
| COC(=O)C(Cl)(Cl)N=Nc1c(Cl)cc(Cl)c(C)c1Cl | -50% | 20% | 96% (active) | 98% (active) | 99% (active) |
| Nc1ccc(N=Nc2ccc(-c3ccc(O)cc3)cc2)c2ccc(S(=O)(=O)O)cc12 | 1% | 0% | 3% | 6% | 12% |
| CN(C)CCNC(=Cc1ccc2ccccc2[n+]1C)NCCN(C)C | 0% | 0% | -3% | -1% | -1% |
| Cc1c(Cl)c(C)c(Cl)c(O)c1Cl | 18% | 7% | 56% | 98% (active) | 98% (active) |
